Rows were chosen to be rich in hits. Some 1.7% of all compounds tested hit in one or more screens of this group.
ALOX12 inh = Primary qHTS assay for inhibitors of human arachidonate 12S-lipoxygenase (ALOX12): Round 2; purified 12hLO, xylenol orange hydroperoxide absorbance; Potency, µM (top dose mostly 108 µM), for the others: at the top dose activity change, negative = inhibition, usual class: inhibitors; 1.1% of 580,000 active; AID 1671190, 2021; note: % is set by controls: 0 for no effect and ±100 for the full control effect
Target sequence (P18054 whole entry, looked up): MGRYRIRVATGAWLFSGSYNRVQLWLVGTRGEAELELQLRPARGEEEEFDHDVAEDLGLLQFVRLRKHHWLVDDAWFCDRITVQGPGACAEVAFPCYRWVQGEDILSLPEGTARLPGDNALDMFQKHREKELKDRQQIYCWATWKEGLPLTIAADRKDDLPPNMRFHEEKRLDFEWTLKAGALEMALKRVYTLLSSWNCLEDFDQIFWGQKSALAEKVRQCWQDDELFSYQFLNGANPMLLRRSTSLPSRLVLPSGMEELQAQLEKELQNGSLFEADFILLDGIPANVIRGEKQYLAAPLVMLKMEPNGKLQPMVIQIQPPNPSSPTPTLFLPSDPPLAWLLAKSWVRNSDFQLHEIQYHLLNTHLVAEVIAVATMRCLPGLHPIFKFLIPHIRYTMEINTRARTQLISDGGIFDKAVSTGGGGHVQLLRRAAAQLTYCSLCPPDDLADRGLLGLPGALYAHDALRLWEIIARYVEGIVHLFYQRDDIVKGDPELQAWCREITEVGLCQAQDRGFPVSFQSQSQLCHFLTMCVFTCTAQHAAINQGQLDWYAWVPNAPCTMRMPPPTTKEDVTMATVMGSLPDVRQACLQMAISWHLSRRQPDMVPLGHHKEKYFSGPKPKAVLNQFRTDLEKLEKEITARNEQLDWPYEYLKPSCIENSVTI
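Hydroperoxide product was detected by ferrous iron/xylenol orange as the 573 to 405 nm absorbance ratio. Arachidonic acid at 40 uM (final) was turned over for 30 min at room temperature by 150 nM human 12hLO, pH 7.0 Hepes buffer, after 15 min compound preincubation.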
Anesthetic bind = qHTS Assay for Identification of Novel General Anesthetics | Ferritin light chain (Equus caballus), P02791 | apoferritin/1-aminoanthracene competitive binding, fluorescence | AID 485281, 2010 | 0.074% of 350,000 active | Potency, µM (highest dose often 77.5 µM), for the others: at the highest dose activity change, negative = displacement, hits mostly inhibitors; note: % is set by controls: 0 for no effect and ±100 for the full control effect; nearly all actives have a fitted effect of over 20% in size
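Steps: apoferritin (10 uM) was premixed with half-saturated 1-AMA in PBS, compounds were pin-transferred, plates stood 10 min at room temperature, fluorescence was read at 380/535 nm, and curves were fitted with a Hill equation.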
Glioma ERSR ind = qHTS for Inducers of the Endoplasmic Reticulum Stress Response (ERSR) in Human Glioma: qHTS; U87-MG GRP78 promoter luciferase reporter, 16 h; AID 602332, 2012; Potency, µM, for inactives: top-dose activation, usual class: activators; 0.02% of 420,000 active; note: series mostly up to about 76 µM; % of control where 0% means no effect; nearly all actives have a fitted effect of over 35% in size
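ERSR induction read as luciferase luminescence (Bright-Glo, 10 min at room temperature) in stably transfected human U87-MG glioma cells exposed to compounds for 16 h, using GRP78 as sensor.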
mIDH1 inhibitor = qHTS for Inhibitors of mutant isocitrate dehydrogenase 1 (IDH1): qHTS; IDH1-R132H enzyme, NADPH consumption, diaphorase/resazurin fluorescence; Potency, µM (doses to about 76.6 µM), without a hit: top-dose activity change, negative = inhibition, usual class: inhibitors; 0.093% of 390,000 active; AID 602179, 2012; note: % is set by controls: 0 for no effect and ±100 for the full control effect; nearly all actives have a fitted effect of over 65% in size
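IDH1-R132H (0.5 ug/mL dispensed) in pH 7.5 Tris buffer was preincubated 30 min with compound, then given a substrate mix of 0.016 mM NADPH and 2 mM alpha-KG for 80 min at room temperature; remaining NADPH was read by diaphorase/resazurin fluorescence.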
TrxR1 inh = qHTS Assay for Inhibitors of Mammalian Selenoprotein Thioredoxin Reductase 1 (TrxR1): qHTS; 1% of 390,000 active; Thioredoxin reductase 1, cytoplasmic (Rattus norvegicus), O89049; recombinant rTrxR1, NADPH fluorescence consumption, selenite substrate; AID 588453, 2011; Potency, µM (titrated, usually from 114 µM), without a hit: top-dose activity change, negative = inhibition, usual class: inhibitors; note: % is set by controls: 0 for no effect and ±100 for the full control effect; nearly all actives have a fitted effect of over 65% in size
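Rat TrxR1 (90 nM in the dispensed reagent) was pre-reduced with 400 uM NADPH for 5 min at room temperature, then incubated with compound for 15 min. After 400 uM selenite was added, NADPH fluorescence (Ex 340/Em 450 nm) was followed for 8 min.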
TrxR1 substrate = qHTS Assay for Substrates of Mammalian Selenoprotein Thioredoxin Reductase 1 (TrxR1): qHTS. Thioredoxin reductase 1, cytoplasmic (Rattus norvegicus), O89049. purified TrxR1 substrate turnover, NADPH consumption readout. Potency, µM (highest dose often 114 µM), inactives show at the highest dose activity change, negative = substrate turnover. 0.01% of 390,000 active; note: % is set by controls: 0 for no effect and ±100 for the full control effect; nearly all actives have a fitted effect of over 50% in size
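Rat TrxR1, dispensed at 90 nM, was prereduced with 400 uM NADPH (final) for 5 min at ~22 deg C, then incubated with compound 15 min before 400 uM selenite. A first-read NADPH fluorescence drop versus no-compound background flagged substrates.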
Active calls of the source: *; ! = not active in a repeat; [ ] = another dose, or the depositor's remark. Calls come from the whole dose curve; as a rule, active = well fitted curve in the direction sought with a large enough effect; inconclusive = small, poorly fitted or top-dose-only effect, or another doubt; inactive = no such curve, though single readings can be large; an effect the other way counts as inactive or inconclusive. Potency is the fitted concentration of half-maximal effect.

For OC(CNCCc1ccc(C(F)(F)F)cc1)COC(c1ccccc1)c1ccccc1 (centres undefined) the results were ALOX12 inh 14µM*, Anesthetic bind -20%, Glioma ERSR ind -17%, mIDH1 inhibitor 7%, TrxR1 inh 13% and TrxR1 substrate -4%.
Screening COc1ccc(CC(=O)N2CC[C@H]3CC(=O)N(CCc4cccc(OC)c4OC)CC[C@H]3C2)cc1 returned ALOX12 inh 32%.
O=C(/C=C/c1ccc(-c2ccccc2)o1)c1ccccc1 was read as ALOX12 inh inconclusive, Anesthetic bind -13%, Glioma ERSR ind 5%, mIDH1 inhibitor 12%, TrxR1 inh inconclusive and TrxR1 substrate -4%.
For O=c1cc(CO)oc(CN2CCN(c3ccccc3)CC2)c1O the results were ALOX12 inh inconclusive, Anesthetic bind -9%, Glioma ERSR ind -3%, mIDH1 inhibitor 4%, TrxR1 inh -1%[57.1 µM] and TrxR1 substrate -12%.
For CCCn1c(C)cc(-c2csc(N)n2)c1C the results were ALOX12 inh 35µM*, Anesthetic bind inconclusive, Glioma ERSR ind 3%, mIDH1 inhibitor -2%, TrxR1 inh inconclusive and TrxR1 substrate -5%.
Screening CCOC(=O)N1CC=C2C(C#N)=C(N)C(C#N)(C#N)[C@H](c3ccccc3OCC)[C@H]2C1 returned ALOX12 inh -9%, Anesthetic bind -12%, Glioma ERSR ind -4%, mIDH1 inhibitor -20%, TrxR1 inh 50µM* and TrxR1 substrate 5%.
CNC(=S)N/N=C(\C)c1ccc(Cl)c(Cl)c1 was read as ALOX12 inh 40µM*, Anesthetic bind inconclusive, Glioma ERSR ind -4%, mIDH1 inhibitor 10%, TrxR1 inh 16%[57.1 µM] and TrxR1 substrate -7%.
For COc1ccc(CC(=O)Nc2c(C(=O)Nc3ccccc3F)oc3ccccc23)cc1 the results were ALOX12 inh -23%, Anesthetic bind -5%, Glioma ERSR ind 2%, mIDH1 inhibitor 3%, TrxR1 inh 7% and TrxR1 substrate 6%.
For COc1ccc2[nH]c(=O)c(-c3nnn(-c4ccc(F)cc4)n3)cc2c1 the results were ALOX12 inh 10µM*, Glioma ERSR ind -3%, mIDH1 inhibitor 8%, TrxR1 inh -9% and TrxR1 substrate -6%.
For COc1ccc(N2CCN(c3nc(=S)n(-c4ccccc4)c(C)c3C(C)=O)CC2)cc1 the results were ALOX12 inh 40µM*, Anesthetic bind 6%, Glioma ERSR ind -1%, mIDH1 inhibitor -2%, TrxR1 inh inconclusive and TrxR1 substrate -10%.
Screening CC(=O)C1=CCC(c2cccs2)N(S(=O)(=O)c2ccc(C)cc2)C1 (centres undefined) returned ALOX12 inh inconclusive and Glioma ERSR ind -6%.
For O=C1NC(Cc2ccccc2)c2nc3cc(Cl)ccc3c(=O)n2-c2ccccc21 (centres undefined) the results were ALOX12 inh -8%.
Screening O=C(Nc1cccnc1)Nc1ccc(Br)cc1Cl returned ALOX12 inh 16µM*, Anesthetic bind 1%, Glioma ERSR ind 7%, mIDH1 inhibitor 0%, TrxR1 inh 10% and TrxR1 substrate -1%.
For Cc1ccc(NC(=O)CSC2=C(C#N)C(c3ccco3)CC(=O)N2)cc1 (centres undefined) the results were ALOX12 inh inconclusive, Anesthetic bind -18%, Glioma ERSR ind 2%, mIDH1 inhibitor -1%, TrxR1 inh -10% and TrxR1 substrate -5%.
`C[C@]12c3[nH]c4ccc(Cl)cc4c3CCN1C(=O)[C@@H](CC(=O)NCc1ccco1)C[C@@H]2C(=O)N1CCCCC1` gave ALOX12 inh inconclusive, Glioma ERSR ind -1%, mIDH1 inhibitor -22%, TrxR1 inh 3% and TrxR1 substrate 0%.
Cc1cc2oc(=O)cc(CN3CCCCC3C)c2cc1C (centres undefined) was read as ALOX12 inh 11µM*!, Anesthetic bind inconclusive, Glioma ERSR ind -1%, mIDH1 inhibitor -2%, TrxR1 inh -9% and TrxR1 substrate 6%.
COc1ccc(C(=O)NC(=S)Nc2ccc(S(=O)(=O)Nc3cc(OC)nc(OC)n3)cc2)cc1 was read as ALOX12 inh 7.1µM*, Anesthetic bind 1%, Glioma ERSR ind 0%, mIDH1 inhibitor 0%, TrxR1 inh 56µM* and TrxR1 substrate -3%.
Cc1cc(SCC(=O)N/N=C/c2ccc(O)c(O)c2)c(C)cc1Br was read as ALOX12 inh 6.3µM*, Anesthetic bind 22µM*, Glioma ERSR ind -3%, mIDH1 inhibitor 5%, TrxR1 inh 12% and TrxR1 substrate -4%.
`COc1cc2c(cc1OC)CN(C(=O)/C=C/c1ccc([N+](=O)[O-])cc1)CC2` gave ALOX12 inh 14µM*, Anesthetic bind -4%, Glioma ERSR ind -4%, mIDH1 inhibitor 5%, TrxR1 inh 13% and TrxR1 substrate -6%.
`Cc1cc(NS(=O)(=O)c2ccc(NC(=S)NC(=O)c3ccc(F)cc3)cc2)no1` gave ALOX12 inh 25µM*, Anesthetic bind -1%, Glioma ERSR ind -3%, mIDH1 inhibitor 23%, TrxR1 inh -60% and TrxR1 substrate 8%[57.1 µM].
`CCNc1ncc2nc(CCc3ccccc3)c(=O)n(C[C@H]3CCCO3)c2n1` gave ALOX12 inh 7.1µM* and Glioma ERSR ind -3%.
For CC(=O)C1=CCC(c2ccc(C)o2)N(S(=O)(=O)c2ccc(C)cc2)C1 (centres undefined) the results were ALOX12 inh 10µM* and Glioma ERSR ind -5%.
Cc1nnc(SCC(=O)Nc2cc(S(=O)(=O)N3CCOCC3)ccc2C)s1 was read as ALOX12 inh 0%, Glioma ERSR ind -1%, mIDH1 inhibitor -2%, TrxR1 inh 17%[57.1 µM] and TrxR1 substrate 16%[57.1 µM].
`O=C(O)c1cccc(N2C(=O)/C(=C/c3ccc(SCc4ccc(Cl)cc4)o3)SC2=S)c1` gave ALOX12 inh 3.5µM*, Anesthetic bind -11%, Glioma ERSR ind -3%, mIDH1 inhibitor -12%, TrxR1 inh inconclusive and TrxR1 substrate -17%.
Cc1cc(C(=O)CSc2nc3cc([N+](=O)[O-])ccc3o2)c(C)n1C was read as ALOX12 inh -7%.
Screening Cn1c(CSc2nc3ccccc3s2)n[nH]c1=S returned ALOX12 inh inconclusive, Anesthetic bind -2%, Glioma ERSR ind -9%, mIDH1 inhibitor 10%, TrxR1 inh -7% and TrxR1 substrate -1%.
Screening Cn1c(=O)n([C@H]2CCCN(C(=O)Cn3c(=O)oc4ccccc43)C2)c2ncccc21 returned ALOX12 inh 3%.
CN(C)S(=O)(=O)c1cc(C(=O)NCc2ccc(N3CCCC3)nc2)ccc1Cl was read as ALOX12 inh 17%.
`CN1CCC(NC(=O)c2n[nH]c3c2CN(C(=O)c2ccc(F)cc2F)CC3)CC1` gave ALOX12 inh -13%.

Source: PubChem BioAssay (National Center for Advancing Translational Sciences (NCATS))
